What is called inhibition is the relative decrease from the control value, in per cent.

“And” between values parts separate entries of the source, which are not always exact repeats. Identical values can stand only once. Values without a mark were called inactive. No rule for the calls is given here.

In the assay the target is L-lactate dehydrogenase (Plasmodium falciparum (isolate CDC / Honduras)) (UniProt Q27743). The experiment in a line: PfLDH activity inhibition – cell lysate, 3D7 strain, counter-screen for P. falciparum growth inhibition project (AID 2304).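 Also: 0% = vehicle and 100% = reference inhibitor.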 Conditions: P. falciparum 3D7 crude extract, LDH APAD/NBT absorbance; at 2 µM; active compounds read high. On the technique in general: The purpose of a counterscreen is to sort out artefacts and off-target activity.
L-lactate dehydrogenase (Plasmodium falciparum (isolate CDC / Honduras)), sequence (Q27743 whole entry, looked up): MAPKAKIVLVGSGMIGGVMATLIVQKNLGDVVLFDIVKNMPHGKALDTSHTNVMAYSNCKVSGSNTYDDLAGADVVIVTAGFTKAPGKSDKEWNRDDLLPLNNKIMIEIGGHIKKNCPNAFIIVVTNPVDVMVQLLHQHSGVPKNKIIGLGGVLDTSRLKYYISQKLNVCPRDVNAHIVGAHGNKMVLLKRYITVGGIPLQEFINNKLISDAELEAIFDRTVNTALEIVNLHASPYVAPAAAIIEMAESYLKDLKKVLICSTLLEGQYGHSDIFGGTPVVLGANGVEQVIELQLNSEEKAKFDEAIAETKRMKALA
On to `CC(=O)N/N=C/[C@H](CCc1ccccc1)NC(=O)[C@H](CC(C)C)NC(=O)c1ccc(OCCN2CCOCC2)cc1`, for which the inhibition was -9%.

`CN1CCN(Cc2ccc(-c3cc4nccc(Nc5ccc(Oc6ccccc6)cc5)c4cc3Cl)o2)CC1`: the inhibition is -5%.

As for `Cc1ccc(NCc2cccc(F)c2)cc1S(=O)(=O)N[C@@H]1CCN(C#N)C1`, the inhibition is -2%.

Regarding `COc1ccc(NC(=O)N2CCN(CCCCCNC(=O)/C=C/c3ccc(C(F)(F)F)cc3)CC2)cc1Cl`, the inhibition was -2%.

Consider `NC1=NC(c2ccccc2)(c2cccc(O)c2)C(=O)N1CCCc1ccccc1` (stereo not drawn), for which the inhibition was -2% and 4%.

In the case of `COc1c(C2CCN(CCCCNC(=O)c3noc(-c4ccc(C#N)cc4)n3)CC2)ccc2c1CCCC2`, the inhibition is -1%.

With `Cc1noc(C)c1-c1ccc2c(Nc3ccccc3C(C)(C)C)c(C(=O)NCc3ccc(OC(C)C)cc3)cnc2c1`, the inhibition was 0%.

As to `Cc1cc(=O)c(-c2ccc(Oc3cccc(C(F)(F)F)c3)cc2)c(C)[nH]1`, the inhibition is -2% and -1%.

For `O=c1cc(NCCCNCc2cc(Cl)cc(Cl)c2OCc2ccccc2)[nH]c2ccccc12`, the inhibition is -2%.

Regarding `O=C(NCCCCN1CCC(c2ccc(OC(F)(F)F)cc2)CC1)c1ccc(NC(=O)c2ccc(Cl)cc2)cc1`, the inhibition was -3%.

As to `Cc1cc(NCCC(=O)NCCc2ccccc2)nc(NCCc2ccc(F)cc2)n1`, the inhibition is -1%.

Consider `O=C(/C=C/c1ccc(Cl)c(Cl)c1)NC1CCN(Cc2ccc(O)cc2)CC1`, for which the inhibition is 3%.

For `c1ccc(Oc2cccc(Nc3ccnc4ccccc34)c2)cc1`, the inhibition is 6%.
